Experiment [1] deals with TRPC4 beta (transient receptor potential cation channel C4), mouse. Briefly: TRPC4 cation channel opening, retest – cell-based, Fluo4 calcium, HEK293 TRPC4beta/mu-opioid, duplicates, 10 µM, confirmation (AID 2426;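 active = fluorescence ratio normalized to control raised more than 50% in primary screen plus both repeat runs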;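 as to activation: percent rise of integrated ratio over buffer wells lacking compound which define 0%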). The following applies: Fluo4 calcium fluorescence, at 10 µM; stronger effect = higher value.
For experiment [2], the system named is transient receptor potential cation channel C4 beta (TRPC4), mouse. Briefly: TRPC4 cation channel opening, second retest – cell-based, second round, Fluo4, HEK293 TRPC4beta/mu-opioid, 1 µM, confirmation (AID 2461;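 active = primary screen active and over 50% activation in each of two duplicate runs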). The note with it: Fluo4 calcium fluorescence, at 1 µM; stronger effect = higher value.
In experiment [3] the test system is TRPC4 (transient receptor potential cation channel C4 beta), mouse. Briefly: potentiation of DAMGO EC20 TRPC4 response – cell-based, second round, Fluo-4, HEK293 TRPC4beta/mu-opioid, 1 µM, confirmation (AID 2554). The note with it: DAMGO EC20, Fluo-4 calcium flux, at 1 µM; stronger effect = higher value. On the technique in general: Calcium flux is commonly read through the fluorescence of an indicator in the cells.

The test system of experiment [4] is TRPC4 beta (transient receptor potential cation channel C4), mouse. The experiment can be described thus: potentiation of DAMGO EC20 TRPC4 response – cell-based, Fluo-4, HEK293 TRPC4beta/mu-opioid, confirmation (AID 2555;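 active = primary screen hit whose calcium fluorescence ratio, in both repeats, exceeds the weak agonist control mean by 3 SD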). The note with it: DAMGO EC20, Fluo-4 calcium flux, at 10 µM; stronger effect = higher value.
Experiment [5] has as its target Short transient receptor potential channel 4 (Mus musculus) (UniProt Q9QUQ5). Briefly: blockers of DAMGO-evoked TRPC4 calcium flux – cell-based, Fluo4, HEK293 TRPC4beta/mu-opioid, confirmation (AID 2636;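 active = calcium signal cut by more than 3 SD below the full-agonist control yet still positive, in both repeats and the earlier primary screen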). The note with it: at 10 µM; stronger effect = higher value.
Experiment [6] has the same target. Briefly: blockers of DAMGO-evoked TRPC4 calcium flux – cell-based, second round, Fluo4, HEK293 TRPC4beta/mu-opioid, 1 µM, confirmation (AID 2637;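 active = calcium signal ratio cut to more than 3 SD under the fully stimulated control mean yet still positive, in both repeats and the primary screen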;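 as to inhibition: percent of integrated ratio relative to wells lacking test compound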). The note with it: at 1 µM; stronger effect = higher value.
The target is the same in experiment [7]. The experiment can be described thus: calcium entry via TRPC4 opening agents – cell-based, HEK293 TRPC4/mu-opioid, Fluo-4 calcium, dose response (AID 434937;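 active = primary screen activator hit with a dose response curve and TRPC4 channel activation at any tested dose; inactive = no activation, no dose response, or not a primary hit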).
Experiment [8] shares this target. Briefly: potentiation of DAMGO-evoked TRPC4 calcium signal – cell-based, HEK293 TRPC4/mu-opioid, Fluo-4 calcium, EC20 DAMGO, dose response (AID 434941;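 active = earlier screen potentiator hit that boosts the TRPC4 ion channel at some dose, with a dose response; inactive = no potentiation, no dose response, or not a prior hit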;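 also: calcium entry triggered by an EC20 dose of DAMGO at the co-expressed mu-opioid receptor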).
Experiment [9] deals with Short transient receptor potential channel 6 (Mus musculus) (UniProt Q61143). Briefly: TRPC6 blockade by TRPC4 inhibitor hits – cell-based, HEK293, membrane potential dye, duplicate, selectivity assay for TRPC4 inhibitor project, confirmation (AID 434948;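 active = active in primary screen and both duplicates, each dropping signal beyond three positive-control SD with fluorescence still positive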). The note with it: HEK293 TRPC6, membrane potential dye fluorescence, at 10 µM, stimulated with maximal-effect acetylcholine; stronger effect = higher value.

Experiment [10] shares this target. Briefly: TRPC6 opening by TRPC4 activator hits – cell-based, HEK293, membrane potential dye, duplicate, selectivity assay for TRPC4 activator project, confirmation (AID 434950;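 active = membrane potential signal rise above negative control mean plus 3 SD in both duplicates, also active in the earlier TRPC4 screen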). The note with it: HEK293 TRPC6, membrane potential fluorescence, at 10 µM; activation: stronger effect = higher value; outcome: activation.
Experiment [11] has the same target. Briefly: positive modulators of mouse TRPC6 channel – HEK293 cells, membrane potential dye, duplicate, selectivity assay for TRPC4 potentiator project, confirmation (AID 434952;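 active = compound raising the membrane signal above positive-control mean plus 3 SD in both repeats, and a primary screen hit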). The following applies: HEK293 TRPC6, membrane potential dye fluorescence, at 10 µM, maximal acetylcholine added after compound; stronger effect = higher value.
The target in experiment [12] is Short transient receptor potential channel 4 (Mus musculus) (UniProt Q9QUQ5). The experiment can be described thus: calcium flux activators in TRPC4/5HT1a cells, counter-screen for TRPC4 activator project, cell-based, second counter screen, HEK293 TRPC4/5HT1a, Fluo-4 (AID 434977;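 active = calcium signal rise above buffer-control mean plus 5 SD in both duplicates, and also a hit in the primary screen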). The note with it: Fluo-4 calcium flux, at 10 µM; stronger effect = higher value.
Experiment [13] can be described thus: serotonin-gated TRPC4 signal block – cell-based, second counter screen, HEK293 TRPC4/5HT1a, Fluo-4, counter-screen for TRPC4 inhibitor project, confirmation (AID 434978;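 active = primary screen active whose calcium signal fell more than 3 SD beyond the full-serotonin control mean in both duplicate plates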;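 as to outcome: serotonin given first at submaximal then at maximal dose after compound preincubation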). The note with it: Fluo-4 calcium flux, at 10 µM, serotonin added to trigger calcium flux; stronger effect = higher value. A general note: Counterscreens check selectivity or assay interference.
The test system of experiment [14] is TRPC4 (mouse), co-expressed with 5HT1a in HEK293. Briefly: enhancement of serotonin-evoked TRPC4 response – cell-based, second counter screen, HEK293 TRPC4/5HT1a, Fluo-4, counter-screen for TRPC4 potentiator project, confirmation (AID 434979;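 active = signal rise over 3 SD above mean of control wells given weak agonist, in both repeats and first screen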). The following applies: Fluo-4 calcium flux, at 10 µM, serotonin added at its EC20 dose; stronger effect = higher value.
The nature of experiment [15]: nonspecific calcium rise without TRPC4 – cell-based, HEK293 mu-opioid receptor line, counter-screen for TRPC4 activator project, confirmation (AID 449723;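 active = hit in primary screen, with calcium signal over 5 SD above buffer well mean in both duplicates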;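 also: counter screen cells carry the mu-opioid receptor alone and lack TRPC4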). The following applies: HEK293 mu-opioid cells, Fluo-4 calcium fluorescence, at 10 µM; stronger effect = higher value.
Experiment [16] can be described thus: nonspecific potentiation of DAMGO calcium response – cell-based, HEK293 mu-opioid receptor line, counter-screen for TRPC4 allosteric potentiator project, confirmation (AID 449724;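 active = calcium signal rise more than 3 SD above the low-dose agonist control mean, in both duplicate plates and the primary screen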;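 also: HEK293 cells carrying mu-opioid receptor only with no TRPC4 channel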). The following applies: HEK293 mu-opioid receptor cells, Fluo-4 calcium flux, at 10 µM, compound added before EC20 DAMGO stimulus; stronger effect = higher value.

For part of these data: Entries with a potency or affinity are not part of this list. Calls of active or inactive are those of the source.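 The calls were made as follows, unless noted: active = primary screen hit whose fluorescence ratio, in both repeats, exceeds the weak agonist control mean by 3 SD; inactive = the rest.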

For orientation: inhibition means how much of the control response was suppressed.

Sequence of Short transient receptor potential channel 4 (Mus musculus) (Q9QUQ5 whole entry, looked up): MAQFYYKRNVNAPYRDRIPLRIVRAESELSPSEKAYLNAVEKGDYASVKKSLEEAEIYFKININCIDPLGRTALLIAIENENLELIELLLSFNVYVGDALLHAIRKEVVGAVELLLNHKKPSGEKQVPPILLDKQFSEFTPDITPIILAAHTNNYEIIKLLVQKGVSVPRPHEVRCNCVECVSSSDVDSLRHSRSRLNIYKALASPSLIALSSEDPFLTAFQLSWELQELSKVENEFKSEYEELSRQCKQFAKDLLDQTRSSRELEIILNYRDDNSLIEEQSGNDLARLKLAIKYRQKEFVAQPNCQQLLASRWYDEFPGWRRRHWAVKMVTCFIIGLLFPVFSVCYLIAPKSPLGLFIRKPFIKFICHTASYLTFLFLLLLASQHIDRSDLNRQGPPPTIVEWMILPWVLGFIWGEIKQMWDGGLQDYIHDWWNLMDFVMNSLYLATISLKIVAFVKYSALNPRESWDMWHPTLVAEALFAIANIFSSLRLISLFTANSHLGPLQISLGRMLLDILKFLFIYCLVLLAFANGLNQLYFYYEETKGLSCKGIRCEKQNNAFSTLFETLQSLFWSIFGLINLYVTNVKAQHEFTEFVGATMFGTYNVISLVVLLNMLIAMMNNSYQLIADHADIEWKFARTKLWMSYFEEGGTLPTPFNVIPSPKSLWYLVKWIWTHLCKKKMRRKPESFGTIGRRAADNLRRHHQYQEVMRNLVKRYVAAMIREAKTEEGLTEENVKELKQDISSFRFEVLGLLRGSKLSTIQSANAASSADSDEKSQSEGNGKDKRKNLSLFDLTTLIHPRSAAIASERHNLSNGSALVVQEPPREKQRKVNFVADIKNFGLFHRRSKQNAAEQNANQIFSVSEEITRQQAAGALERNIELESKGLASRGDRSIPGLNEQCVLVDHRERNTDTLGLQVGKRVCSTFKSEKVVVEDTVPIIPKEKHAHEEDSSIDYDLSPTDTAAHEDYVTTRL
Sequence of Short transient receptor potential channel 6 (Mus musculus) (Q61143 whole entry, looked up): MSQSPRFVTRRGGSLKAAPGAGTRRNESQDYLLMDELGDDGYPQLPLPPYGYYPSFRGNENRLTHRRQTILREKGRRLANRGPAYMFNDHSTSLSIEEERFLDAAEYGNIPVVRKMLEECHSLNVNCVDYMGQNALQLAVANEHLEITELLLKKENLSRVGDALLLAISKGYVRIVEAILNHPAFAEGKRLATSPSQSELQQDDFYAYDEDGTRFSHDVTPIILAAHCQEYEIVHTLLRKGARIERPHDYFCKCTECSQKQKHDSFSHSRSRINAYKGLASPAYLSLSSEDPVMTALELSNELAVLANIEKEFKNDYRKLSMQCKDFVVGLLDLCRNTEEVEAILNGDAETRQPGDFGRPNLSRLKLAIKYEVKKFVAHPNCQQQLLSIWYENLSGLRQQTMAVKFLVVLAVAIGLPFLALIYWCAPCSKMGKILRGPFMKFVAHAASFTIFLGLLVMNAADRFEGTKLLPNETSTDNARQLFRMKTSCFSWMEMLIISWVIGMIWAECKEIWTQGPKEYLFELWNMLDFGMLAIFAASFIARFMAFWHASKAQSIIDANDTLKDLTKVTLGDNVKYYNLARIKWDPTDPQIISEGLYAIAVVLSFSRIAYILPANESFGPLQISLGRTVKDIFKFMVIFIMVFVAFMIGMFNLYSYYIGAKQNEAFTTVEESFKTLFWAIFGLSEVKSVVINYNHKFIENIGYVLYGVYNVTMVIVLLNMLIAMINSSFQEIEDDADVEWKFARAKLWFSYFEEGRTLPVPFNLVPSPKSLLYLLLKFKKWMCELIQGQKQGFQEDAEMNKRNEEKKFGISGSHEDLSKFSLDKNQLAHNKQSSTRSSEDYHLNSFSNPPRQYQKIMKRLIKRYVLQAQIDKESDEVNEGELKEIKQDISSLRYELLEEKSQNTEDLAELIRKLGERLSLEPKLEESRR

Turning to `CCc1ccccc1NC(=S)N(CCCN(C)C)Cc1cc2cc3c(cc2[nH]c1=O)OCO3`, the outcome in experiment [1], in experiment [2], in [3], in experiment [4], in experiment [7] and in experiment [8] was inactive. For the same compound, the compound was called inactive in experiment [9], in experiment [10], in experiment [11], in [12], in experiment [14] and in [15]. For the same compound, the result in [16] was inactive. Further, the inhibition is 94% (active) in experiment [5], 92% (active) in [6] and 19.9% (active) in experiment [13].
As for `CCCC[n+]1c2ccccc2cc2ccccc21`, the result in experiment [1], in [2], in experiment [3], in experiment [4], in experiment [7] and in experiment [8] was inactive. Moreover, the compound was classed as inactive in experiment [9], in experiment [10], in experiment [11], in [12], in experiment [14] and in experiment [15]. Moreover, in experiment [16], the outcome was inactive. Moreover, the inhibition was 87% (active) in [5], 54% (active) in [6] and 18.4% (active) in [13].
Take `COc1ccc(O)c(C(=O)c2cnc3c(c2)c(=O)[nH]c(=O)n3C)c1`: the result in experiment [1], in experiment [2], in [3], in [4], in experiment [7] and in [8] was inactive. Moreover, the compound was classed as inactive in experiment [9], in experiment [10], in experiment [11], in experiment [12], in [14] and in experiment [15]. The outcome in [16] was inactive. The results for the inhibition in experiment [5], in experiment [6] and in experiment [13] were 92% (active), 63% (active) and 20% (active), respectively.
In the case of `O=C(OC1C2CCC1C1CN(CCc3ccccc3)CC12)c1ccccc1` (stereo not given), the result in [1], in [2], in experiment [3], in experiment [4], in experiment [5] and in experiment [7] was inactive. Also, the outcome in experiment [8], in [9], in experiment [10], in [11], in experiment [12] and in [13] was inactive. In addition, the result in experiment [14], in experiment [15] and in experiment [16] was inactive. The inhibition in experiment [6] is 44% (active).
Regarding `CCC(=O)N1CCc2cc(S(=O)(=O)NCCN3CCCCC3CC)ccc21` (stereo not given), the outcome in experiment [1], in experiment [2], in [3], in experiment [4], in [7] and in experiment [8] was inactive. Besides, the compound was called inactive in experiment [9], in experiment [10], in [11], in experiment [12], in experiment [14] and in experiment [15]. For the same compound, in [16], the outcome was inactive. Also, the figures for the inhibition in experiment [5], in [6] and in experiment [13] were 94% (active), 59% (active) and 17.9% (active), respectively.
In the case of `COc1cccc(/C=C2\SC(=S)N(NS(=O)(=O)c3ccc(C)cc3)C2=O)c1OC`, the outcome in experiment [1], in experiment [2], in experiment [3], in experiment [4], in [6] and in experiment [7] was inactive. The result in experiment [8], in [9], in experiment [10], in experiment [11], in experiment [12] and in experiment [14] was inactive. The outcome in experiment [15] and in experiment [16] was inactive. Further, the inhibition is 95% (active) in experiment [5] and 4.07% (active) in experiment [13].
In the case of `Cc1ccc(NC(=S)N(CCCN(C)C)Cc2cc3cc4c(cc3[nH]c2=O)OCO4)c(C)c1`, the result in [1], in [2], in experiment [3], in experiment [4], in experiment [7] and in [8] was inactive. The call in [9], in [10], in experiment [11], in experiment [12], in experiment [14] and in experiment [15] was inactive. The result in [16] was inactive. Moreover, the inhibition in experiment [5] is 96% (active); in [6] it was 70% (active); in [13], 14.4% (active).
With `COc1cccc(C2=NN(C(=O)c3ccco3)C(c3ccco3)C2)c1` (stereo not given), the result in [1], in [2], in experiment [3], in experiment [4], in experiment [6] and in experiment [7] was inactive. Further, the result in [8], in [9], in [10], in [11], in [12] and in experiment [14] was inactive. For the same compound, the outcome in [15] and in experiment [16] was inactive. The inhibition in [5] was 71% (active); in experiment [13], 20.6% (active).
As to `CNC(=S)N1CCN(C(c2ccccc2)c2ccccc2)CC1`, the activation in experiment [1] was 223% (active). Moreover, the result in [2], in [3], in experiment [4], in experiment [6], in experiment [7] and in experiment [8] was inactive. For the same compound, the compound was classed as inactive in [9], in experiment [10], in experiment [11], in experiment [12], in experiment [13] and in [14]. In addition, the result in [15] and in [16] was inactive. For the same compound, the inhibition in experiment [5] is 93% (active).
Take `Cc1ccc(N(C(=O)c2snc(C(N)=O)c2N)C(C(=O)NCC2CCCO2)c2ccc(C)o2)c(C)c1` (stereo not given): the result in experiment [1], in experiment [2], in experiment [3], in experiment [4], in experiment [6] and in experiment [7] was inactive. Further, the result in experiment [8], in [9], in experiment [10], in experiment [11], in experiment [12] and in experiment [14] was inactive. The outcome in experiment [15] and in experiment [16] was inactive. Further, the inhibition in [5] is 75% (active); in [13] it was 34% (active).
Regarding `Cc1ccc(Cn2c(Cc3ccccc3)nc3ccccc32)cc1`, the outcome in experiment [1], in experiment [2], in experiment [3], in experiment [4], in experiment [5] and in experiment [7] was inactive. Besides, the result in [8], in experiment [9], in [10], in experiment [11], in [12] and in experiment [14] was inactive. Further, the outcome in experiment [15] and in experiment [16] was inactive. The inhibition is 64% (active) in experiment [6] and 7.29% (active) in experiment [13].
Take `Cn1c(-c2ccc(F)cc2)cnc1NCc1ccc(F)cc1F`: the outcome in [1], in experiment [2], in experiment [3], in [4], in experiment [7] and in experiment [8] was inactive. For the same compound, the call in experiment [9], in experiment [10], in [11], in experiment [12], in [14] and in experiment [15] was inactive. Besides, the outcome in [16] was inactive. The inhibition was 88% (active) in experiment [5], 46% (active) in experiment [6] and 29.9% (active) in [13].
As for `Cc1cc([N+](=O)[O-])ccc1NCc1ccco1`, the outcome in [1], in experiment [2], in [3], in [4], in experiment [6] and in [7] was inactive. Besides, the result in experiment [8], in experiment [9], in [10], in experiment [11], in experiment [12] and in experiment [14] was inactive. The outcome in experiment [15] and in [16] was inactive. The inhibition in [5] was 92% (active); in experiment [13], 14.5% (active).
`Cc1ccc(OCc2cc(C(=O)N(C)CCc3nc4ccccc4[nH]3)no2)cc1C`: the outcome in [1], in experiment [2], in experiment [3], in experiment [4], in experiment [6] and in [7] was inactive. In addition, the outcome in experiment [8], in experiment [9], in [10], in experiment [11], in experiment [12] and in experiment [13] was inactive. Moreover, the outcome in experiment [14], in experiment [15] and in [16] was inactive. Besides, the inhibition in experiment [5] was 69% (active).
As for `Oc1ccccc1Nc1nc(NCc2ccco2)c2ccccc2n1`, the outcome in experiment [1], in experiment [2], in experiment [3], in experiment [4], in experiment [6] and in [7] was inactive. Besides, the outcome in [8], in experiment [10], in experiment [11], in experiment [12], in experiment [14] and in experiment [15] was inactive. For the same compound, the outcome in [16] was inactive. Further, the inhibition in [5] was 88% (active); in experiment [9], 34.5% (active); in [13], 39.1% (active).

The record behind these values is PubChem BioAssay.
